From the supplement of paper PMC10849652
Targets with a hit are over-represented here; the source holds about 7,900 in all. About 0.6% of all pairs of compound and target were hits. A number with no mark means an inactive call.

Tests used:
Experiment in all cases: log2 fold change, soluble protein after heating vs DMSO (PISA); higher = thermal stabilisation; K562 cells, 10 uM, 30 min; active = over 0.2 and 3.5 SD of the protein, either way, in both replicates (recomputed)
[1] = compound: CC1=C(C=C(C=C1)NC(=O)C2=CC(=CC=C2)C(C)(C)C#N)NC3=CC4=C(C=C3)N=CN(C4=O)C
Procedure, shortened: (§1)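 Values are thermal stability changes relative to control samples and are taken from duplicates. They are stated as log2 fold changes. Before quantification by TMTpro 16plex LC-MS/MS with equalised channel sums, K562 cells at 2×10^6 cells/mL were treated with 10 μM compound for 30 min, heated in aliquots for 3 min across 48°C-58°C, pooled, extracted in PBS with 0.5% NP-40 at 4°C, and centrifuged at 21,000xg for 90 min to give the soluble supernatant.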

[2] = compound: CC1=C(C=C(C=C1)NC(=O)C2=CC(=CC=C2)N(C)C)NC(=O)C3=CC=C(C=C3)O
Procedure, shortened: as §1

[3] = compound: CC1=CC=C(C=C1)SC2=C3C=C(SC3=CN=C2)C(=O)N
Procedure, shortened: as §1

[4] = compound: CC1=NC(=CC=C1)C2=C(N=C(N2)C(C)(C)C)C3=CC4=NC=CN=C4C=C3
Procedure, shortened: as §1

Nexturastat A = compound: CCCCN(Cc1ccc(C(=O)NO)cc1)C(=O)Nc1ccccc1 [Nexturastat A]
Procedure, shortened: as §1

vemurafenib = compound: CCCS(=O)(=O)Nc1ccc(F)c(C(=O)c2c[nH]c3ncc(-c4ccc(Cl)cc4)cc23)c1F [vemurafenib]
Procedure, shortened: as §1

[5] = compound: CCCS(=O)(=O)Nc1ccc(F)c(C(=O)c2c[nH]c3ncc(Cl)cc23)c1F
Procedure, shortened: as §1

[6] = compound: CCCc1cc(C)[nH]c(=O)c1CNC(=O)c1cc(-c2ccnc(N3CCN(C)CC3)c2)cc2c1cnn2C(C)C
Procedure, shortened: as §1

givinostat = compound: CCN(CC)Cc1ccc2cc(COC(=O)Nc3ccc(C(=O)NO)cc3)ccc2c1 [givinostat]
Procedure, shortened: as §1

barasertib = compound: CCN(CCCOc1ccc2c(Nc3cc(CC(=O)Nc4cccc(F)c4)[nH]n3)ncnc2c1)CCOP(=O)(O)O [barasertib]
Procedure, shortened: as §1

[7] = compound: CC[C@@H]1C(=O)N(C)c2cnc(Nc3ccc(C(=O)NC4CCN(C)CC4)cc3OC)nc2N1C1CCCC1
Procedure, shortened: as §1

volasertib = compound: CC[C@@H]1C(=O)N(C)c2cnc(Nc3ccc(C(=O)N[C@H]4CC[C@H](N5CCN(CC6CC6)CC5)CC4)cc3OC)nc2N1C(C)C [volasertib]
Procedure, shortened: as §1

[8] = compound: CC[C@H](C)N1C=C(C2=C(C=C(C=C21)C3=CN=C(C=C3)N4CCNCC4)C(=O)NCC5=C(C=C(NC5=O)C)C)C
Procedure, shortened: as §1

epoxomicin = compound: CC[C@H](C)[C@@H](C(=O)N[C@@H]([C@@H](C)O)C(=O)N[C@@H](CC(C)C)C(=O)[C@]1(CO1)C)NC(=O)[C@H]([C@@H](C)CC)N(C)C(=O)C [epoxomicin]
Procedure, shortened: as §1

[9] = compound: CCn1c(C(=O)N(C2CC2)C2CC2)cc2c3c(ncn3C)c(Nc3cc(C)n(C)n3)nc21
Procedure, shortened: as §1

[10] = compound: CCn1cc(-c2ccnc3[nH]c(-c4cccc(CN(C)C)c4)cc23)c(-c2ccc(NC(=O)N(C)C)cc2)n1
Procedure, shortened: as §1

[11] = compound: CN(C)CC(=O)Nc1ccc2[nH]c(=O)c3ccccc3c2c1
Procedure, shortened: as §1

rosiglitazone = compound: CN(CCOC1=CC=C(C=C1)C[C@H]2C(=O)NC(=O)S2)C3=CC=CC=N3 (racemic) [rosiglitazone]
Procedure, shortened: as §1

[12] = compound: CN1C2=C(C3=C1C(=O)N(N=C3)CC4=CC(=CC=C4)N)SC(=C2)S(=O)C
Procedure, shortened: as §1

[13] = compound: CN1CCC(CNc2ccc3ncc(-c4cccc(OC(F)(F)F)c4)n3n2)CC1
Procedure, shortened: as §1

Chain of UniProt Q96DE0 (Q96DE0 whole entry, looked up): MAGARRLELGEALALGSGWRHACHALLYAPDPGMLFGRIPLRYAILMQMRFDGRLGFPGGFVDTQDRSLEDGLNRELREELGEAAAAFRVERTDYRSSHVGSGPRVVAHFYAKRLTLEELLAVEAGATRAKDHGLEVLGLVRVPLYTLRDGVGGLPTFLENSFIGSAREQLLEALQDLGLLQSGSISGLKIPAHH
Chain of UniProt P17568 (P17568 whole entry, looked up): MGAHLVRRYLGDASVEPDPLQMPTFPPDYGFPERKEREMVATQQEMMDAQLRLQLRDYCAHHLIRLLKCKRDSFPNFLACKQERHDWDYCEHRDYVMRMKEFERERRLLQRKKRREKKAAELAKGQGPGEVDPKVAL
Chain of UniProt P46087 (P46087 whole entry, looked up): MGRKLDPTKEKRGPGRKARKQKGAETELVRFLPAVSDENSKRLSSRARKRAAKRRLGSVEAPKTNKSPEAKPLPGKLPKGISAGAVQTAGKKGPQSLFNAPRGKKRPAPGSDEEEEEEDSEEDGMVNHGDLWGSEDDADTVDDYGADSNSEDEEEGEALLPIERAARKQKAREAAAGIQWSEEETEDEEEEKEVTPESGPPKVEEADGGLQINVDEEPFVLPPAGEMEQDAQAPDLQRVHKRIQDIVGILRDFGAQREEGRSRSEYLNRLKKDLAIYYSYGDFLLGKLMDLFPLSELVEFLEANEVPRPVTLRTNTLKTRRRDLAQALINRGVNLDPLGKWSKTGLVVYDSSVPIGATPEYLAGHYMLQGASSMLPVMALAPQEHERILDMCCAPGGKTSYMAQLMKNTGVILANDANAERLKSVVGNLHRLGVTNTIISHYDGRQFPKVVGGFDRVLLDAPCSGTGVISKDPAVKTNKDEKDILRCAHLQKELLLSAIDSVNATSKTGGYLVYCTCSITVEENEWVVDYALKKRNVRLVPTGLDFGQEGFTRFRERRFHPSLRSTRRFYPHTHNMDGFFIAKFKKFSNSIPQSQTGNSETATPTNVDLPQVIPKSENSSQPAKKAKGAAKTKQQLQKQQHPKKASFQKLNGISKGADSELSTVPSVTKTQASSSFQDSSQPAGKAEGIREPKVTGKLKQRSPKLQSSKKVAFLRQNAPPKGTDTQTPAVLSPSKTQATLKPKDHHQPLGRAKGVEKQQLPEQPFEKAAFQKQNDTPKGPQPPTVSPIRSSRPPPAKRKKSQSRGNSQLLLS
Chain of UniProt Q9Y2A7 (Q9Y2A7 whole entry, looked up): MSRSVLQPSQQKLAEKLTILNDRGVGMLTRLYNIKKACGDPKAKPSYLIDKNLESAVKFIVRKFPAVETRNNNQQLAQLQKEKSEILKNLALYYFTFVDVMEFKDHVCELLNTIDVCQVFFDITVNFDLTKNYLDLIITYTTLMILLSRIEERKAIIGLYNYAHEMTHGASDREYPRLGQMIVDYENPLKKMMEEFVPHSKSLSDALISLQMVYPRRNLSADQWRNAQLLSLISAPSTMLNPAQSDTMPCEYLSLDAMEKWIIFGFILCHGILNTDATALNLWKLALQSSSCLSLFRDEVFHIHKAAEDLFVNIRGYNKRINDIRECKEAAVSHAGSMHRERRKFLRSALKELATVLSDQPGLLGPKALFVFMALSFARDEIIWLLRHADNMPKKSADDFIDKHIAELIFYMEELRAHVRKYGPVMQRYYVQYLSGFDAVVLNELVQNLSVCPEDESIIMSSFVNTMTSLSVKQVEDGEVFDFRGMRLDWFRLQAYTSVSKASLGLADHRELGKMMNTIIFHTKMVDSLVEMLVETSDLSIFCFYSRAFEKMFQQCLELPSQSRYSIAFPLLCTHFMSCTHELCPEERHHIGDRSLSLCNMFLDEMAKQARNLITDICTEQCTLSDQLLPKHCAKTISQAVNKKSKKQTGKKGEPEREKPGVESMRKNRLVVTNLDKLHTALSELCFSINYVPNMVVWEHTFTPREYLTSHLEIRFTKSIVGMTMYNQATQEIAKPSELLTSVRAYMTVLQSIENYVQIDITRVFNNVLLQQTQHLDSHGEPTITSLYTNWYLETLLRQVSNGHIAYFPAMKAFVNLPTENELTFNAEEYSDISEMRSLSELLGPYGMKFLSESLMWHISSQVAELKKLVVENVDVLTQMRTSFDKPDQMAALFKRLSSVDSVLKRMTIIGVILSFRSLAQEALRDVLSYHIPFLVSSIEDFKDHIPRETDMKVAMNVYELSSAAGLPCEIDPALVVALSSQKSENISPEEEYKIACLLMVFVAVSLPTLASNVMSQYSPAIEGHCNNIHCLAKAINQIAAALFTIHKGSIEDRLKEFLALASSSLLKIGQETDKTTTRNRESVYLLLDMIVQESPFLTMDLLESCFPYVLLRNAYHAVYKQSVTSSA
Chain of UniProt O95182 (O95182 whole entry, looked up): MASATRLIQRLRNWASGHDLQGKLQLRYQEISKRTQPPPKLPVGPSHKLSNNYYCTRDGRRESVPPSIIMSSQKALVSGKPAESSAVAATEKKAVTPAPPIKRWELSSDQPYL
Chain of UniProt Q15021 (Q15021 whole entry, looked up): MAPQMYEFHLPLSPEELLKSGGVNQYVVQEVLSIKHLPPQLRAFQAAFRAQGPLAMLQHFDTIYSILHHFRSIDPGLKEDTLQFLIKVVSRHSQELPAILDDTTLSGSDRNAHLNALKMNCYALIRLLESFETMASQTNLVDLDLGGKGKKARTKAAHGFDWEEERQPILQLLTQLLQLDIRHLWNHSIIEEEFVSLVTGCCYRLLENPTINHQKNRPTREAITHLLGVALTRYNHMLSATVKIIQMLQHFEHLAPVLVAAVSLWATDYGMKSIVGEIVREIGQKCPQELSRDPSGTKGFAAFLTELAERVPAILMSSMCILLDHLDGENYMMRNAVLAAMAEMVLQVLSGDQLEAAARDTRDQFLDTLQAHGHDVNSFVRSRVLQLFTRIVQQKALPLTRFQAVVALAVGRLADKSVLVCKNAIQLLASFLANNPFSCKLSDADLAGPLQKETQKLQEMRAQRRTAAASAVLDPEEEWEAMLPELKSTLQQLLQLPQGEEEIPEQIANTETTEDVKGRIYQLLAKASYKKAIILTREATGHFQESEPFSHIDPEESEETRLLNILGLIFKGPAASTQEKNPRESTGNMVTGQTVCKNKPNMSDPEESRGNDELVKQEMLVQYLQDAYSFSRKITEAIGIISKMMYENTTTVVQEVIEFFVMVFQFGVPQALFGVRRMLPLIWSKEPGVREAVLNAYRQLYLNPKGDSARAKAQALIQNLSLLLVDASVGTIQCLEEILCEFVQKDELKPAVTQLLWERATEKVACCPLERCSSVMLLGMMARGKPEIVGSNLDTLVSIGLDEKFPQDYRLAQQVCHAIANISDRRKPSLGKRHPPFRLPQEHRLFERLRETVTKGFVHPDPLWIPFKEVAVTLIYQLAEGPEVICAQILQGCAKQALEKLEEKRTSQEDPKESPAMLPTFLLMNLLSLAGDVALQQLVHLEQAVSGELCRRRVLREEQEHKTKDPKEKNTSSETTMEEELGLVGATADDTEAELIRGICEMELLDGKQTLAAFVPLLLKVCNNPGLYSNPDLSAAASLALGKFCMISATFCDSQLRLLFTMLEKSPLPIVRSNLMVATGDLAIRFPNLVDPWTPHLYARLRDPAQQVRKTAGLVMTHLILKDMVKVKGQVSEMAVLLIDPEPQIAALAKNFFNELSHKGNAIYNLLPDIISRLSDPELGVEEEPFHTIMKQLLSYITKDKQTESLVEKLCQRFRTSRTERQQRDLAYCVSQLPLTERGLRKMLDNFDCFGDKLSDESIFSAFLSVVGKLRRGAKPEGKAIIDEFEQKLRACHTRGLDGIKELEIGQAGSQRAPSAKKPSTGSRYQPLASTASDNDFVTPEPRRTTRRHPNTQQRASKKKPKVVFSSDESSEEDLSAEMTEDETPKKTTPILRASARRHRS
Chain of UniProt Q01804 (Q01804 whole entry, looked up): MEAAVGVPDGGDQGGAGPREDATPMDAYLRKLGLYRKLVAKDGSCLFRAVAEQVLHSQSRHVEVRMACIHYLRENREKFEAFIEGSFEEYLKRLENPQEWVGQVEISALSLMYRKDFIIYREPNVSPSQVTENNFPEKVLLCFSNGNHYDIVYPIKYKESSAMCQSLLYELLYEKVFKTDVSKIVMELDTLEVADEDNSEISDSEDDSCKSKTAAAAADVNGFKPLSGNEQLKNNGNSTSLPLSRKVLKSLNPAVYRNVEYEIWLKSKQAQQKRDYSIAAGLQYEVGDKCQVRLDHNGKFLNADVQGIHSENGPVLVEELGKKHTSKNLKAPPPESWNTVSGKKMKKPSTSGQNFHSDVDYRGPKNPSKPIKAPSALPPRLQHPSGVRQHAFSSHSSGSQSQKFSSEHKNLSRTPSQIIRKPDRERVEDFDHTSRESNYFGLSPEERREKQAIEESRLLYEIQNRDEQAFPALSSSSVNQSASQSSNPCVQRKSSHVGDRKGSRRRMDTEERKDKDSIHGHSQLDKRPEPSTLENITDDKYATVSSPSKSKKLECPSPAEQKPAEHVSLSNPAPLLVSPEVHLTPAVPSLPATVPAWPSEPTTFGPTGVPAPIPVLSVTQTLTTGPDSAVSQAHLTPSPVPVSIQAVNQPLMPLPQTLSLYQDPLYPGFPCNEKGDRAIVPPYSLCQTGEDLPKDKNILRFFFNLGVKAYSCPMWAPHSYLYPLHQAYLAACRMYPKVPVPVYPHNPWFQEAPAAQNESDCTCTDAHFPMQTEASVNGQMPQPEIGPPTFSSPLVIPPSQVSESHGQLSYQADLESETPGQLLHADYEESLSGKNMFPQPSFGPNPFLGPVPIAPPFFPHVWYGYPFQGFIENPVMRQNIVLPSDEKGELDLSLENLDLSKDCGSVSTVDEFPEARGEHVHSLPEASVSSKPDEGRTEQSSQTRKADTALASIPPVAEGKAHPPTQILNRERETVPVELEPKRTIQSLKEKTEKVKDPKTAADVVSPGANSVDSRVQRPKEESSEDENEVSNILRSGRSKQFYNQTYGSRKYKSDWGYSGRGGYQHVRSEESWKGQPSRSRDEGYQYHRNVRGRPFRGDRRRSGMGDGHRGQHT

Target | log2 fold change [1] | log2 fold change [2] | log2 fold change [3] | log2 fold change [4] | log2 fold change (Nexturastat A) | log2 fold change (vemurafenib) | log2 fold change [5] | log2 fold change [6] | log2 fold change (givinostat) | log2 fold change (barasertib) | log2 fold change [7] | log2 fold change (volasertib) | log2 fold change [8] | log2 fold change (epoxomicin) | log2 fold change [9] | log2 fold change [10] | log2 fold change [11] | log2 fold change (rosiglitazone) | log2 fold change [12] | log2 fold change [13]
NUDT16 (UniProt Q96DE0) | -0.031 | -0.005 | -0.008 | -0.03 | -0.003 | 0.163 | 0.019 | -0.041 | -0.006 | 0.028 | 0.038 | 0.033 | -0.059 | 0.009 | -0.019 | -0.073 | -0.011 | -0.048 | -0.069 | -0.035
NDUFB7 (UniProt P17568) | 0.037 | -0.006 | 0.063 | 0.027 | 0.023 | 0.018 | -0.014 | -0.124 | -0.367 (active) | -0.012 | -0.053 | -0.004 | -0.072 | -0.066 | -0.129 | -0.099 | -0.036 | 0.058 | -0.058 | 0.094
NDUFA7 (UniProt O95182) | -0.013 | 0 | -0.007 | -0.021 | -0.035 | -0.045 | 0.019 | -0.079 | -0.024 | -0.011 | -0.19 | -0.109 | -0.023 | 0.052 | 0 | 0.011 | 0.01 | -0.02 | 0.027 | -0.324 (active)
NCAPD2 (UniProt Q15021) | 0.057 | -0.032 | 0.012 | -0.013 | 0.058 | 0.119 | 0.041 | 0.101 | 0.077 | 0.03 | -0.131 | -0.486 (active) | 0.081 | 0.019 | -0.085 | 0 | 0.075 | 0.023 | 0.044 | -0.098
NUDT1 (UniProt P36639) | -0.016 | -0.058 | -0.064 | -0.164 | -0.086 | -0.004 | 0.209 | -0.026 | -0.042 | -0.03 | 0.971 (active) | 1.35 (active) | -0.012 | -0.039 | -0.113 | -0.19 | 0.06 | 0.054 | -0.088 | 0.157
NOP2 isoform 4 (UniProt P46087) | -0.031 | -0.062 | -0.105 | -0.264 | 0.2 | -0.433 | -0.051 | 0.172 | 0.178 | -0.223 | 0.196 | 0.348 | -0.03 | -0.328 | -0.098 | 0.364 | -0.346 | -0.056 | 0.546 | 0.494
NCKAP1 isoform 2 (UniProt Q9Y2A7) | 0.039 | 0.009 | 0.004 | 0.033 | 0.02 | 0.036 | 0.015 | 0.064 | 0.021 | -0.009 | 0.002 | -0.25 (active) | 0.031 | 0.01 | -0.003 | -0.036 | 0.043 | 0.011 | -0.042 | -0.027
OTUD4 (UniProt Q01804) | -0.038 | -0.017 | -0.035 | -0.069 | 0.055 | -0.016 | 0.007 | -0.03 | 0.05 | -0.083 | 0.078 | -0.067 | 0.009 | -0.085 | -0.016 | 0.098 | 0.011 | -0.013 | 0.041 | 0.075
